What all share (assay): NCI-60 one-dose screen, 48 h (100 = growth as untreated, 0 = no growth, -100 = all killed)
The test system of one assay is T-47D breast. Particulars: 10 µM.
The test system of a further assay is BT-549 breast. Particulars: 10 µM.
The next assay deals with MDA-MB-435 melanoma. Particulars: 10 µM.
In another assay the test system is SW-620 colon. The following applies: 10 µM.
For a further assay, the system named is MCF7 breast. The following applies: 10 µM unless noted.
The subject of the next assay is HCT-116 colon. The following applies: 10 µM.
The subject of a further assay is HCC-2998 colon. The following applies: 10 µM.
For another assay, the system named is KM12 colon. The following applies: 10 µM.

Results on 18 compounds are retold here after PubChem BioAssay (NCI).

Each structure is given as a SMILES string. Compounds without any hit were thinned out: in the full panel of roughly 83,000, 20% have a hit.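 Values shown are percent growth following 48 h exposure of cells in 96-well plates to a single concentration of compound; below 10 was considered active.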 Unmarked numbers belong to inactive results. Activity calls are given as the source filed them.

On to `Cc1ccc(/C(C#N)=C/c2ccc3c(c2)OCO3)cc1`, for which the growth is 64.1% in the assay on T-47D breast; 87.1% in the assay with BT-549 breast; -11.1% (active) in the assay on MDA-MB-435 melanoma; 32% in the assay on SW-620 colon; 49.7% in the assay with MCF7 breast; 72.8% with HCT-116 colon. Besides, the growth with HCC-2998 colon is 74.3%; in the assay on KM12 colon it was 26.1%.

In the case of `C#CCSc1nnnn1-c1ccc(Br)c(C)c1`, the growth in the assay on T-47D breast was 87.6%; in the assay with BT-549 breast it was 103%; with MDA-MB-435 melanoma it was 95.8%; in the assay on SW-620 colon, 99.9%; with MCF7 breast, 82.4%; with HCT-116 colon, 88%. The growth with HCC-2998 colon is 121%; with KM12 colon, 102%.

Turning to `CC1=NN(c2ccccc2)C(=O)/C1=C\N1CC(=O)NC1=S`, the growth is 97.1% with T-47D breast; 107% in the assay on BT-549 breast; 105% with MDA-MB-435 melanoma; 106% in the assay on SW-620 colon; 103% in the assay with MCF7 breast; 106% with HCT-116 colon. The growth in the assay on HCC-2998 colon is 108%; in the assay on KM12 colon it was 103%.

Regarding `CCOC(=O)/C(=C/c1ccc(OC)cc1)N(CC)CC`, the growth in the assay with T-47D breast was 92.6%; with BT-549 breast it was 108%; with MDA-MB-435 melanoma, 110%; in the assay with SW-620 colon, 103%; with MCF7 breast it was 103%; in the assay with HCT-116 colon, 101%. The growth was 111% in the assay on HCC-2998 colon and 104% in the assay with KM12 colon.

As for `CCOc1ccccc1/C=N/Nc1nc2ccccc2o1`, the growth was 23.4% in the assay with T-47D breast; 98.3% in the assay on BT-549 breast; 113% in the assay with MDA-MB-435 melanoma; 102% in the assay with SW-620 colon; 7.97% (active) with MCF7 breast; 102% in the assay with HCT-116 colon. Besides, the growth with HCC-2998 colon is 62.2%; with KM12 colon it was 86.4%.

For `C[N+](C)=c1ccc2nc3c(cc(Nc4ccccc4)c4ccccc43)oc-2c1`, the growth in the assay with T-47D breast was 31.8%; with BT-549 breast, 41.7%; with MDA-MB-435 melanoma, 53.5%; with SW-620 colon, 56%; with MCF7 breast, 32.5%; in the assay with HCT-116 colon, 47.1%. In addition, the growth in the assay with HCC-2998 colon was 75.6%; in the assay on KM12 colon, 62.5%.

In the case of `C=CCNC(=O)c1ccc(OC)cc1`, the growth in the assay with T-47D breast was 103%; with BT-549 breast it was 106%; with MDA-MB-435 melanoma, 109%; with SW-620 colon, 126%; with MCF7 breast, 95.2%; in the assay with HCT-116 colon, 105%. For the same compound, the results for the growth with HCC-2998 colon and in the assay with KM12 colon were 93.3% and 122%, respectively.

Regarding `CCc1ccc(/C(C#N)=C/C=C/c2ccccc2)cc1`, the growth with T-47D breast was 35.3%; in the assay on BT-549 breast it was 68.5%; with MDA-MB-435 melanoma, -17.5% (active); in the assay with SW-620 colon, 21%; with MCF7 breast, 16.2%; with HCT-116 colon, 33.5%. The growth is 60.8% in the assay on HCC-2998 colon and 35.1% in the assay on KM12 colon.

`CCOC(=O)C(CCC(C)C)C(=O)OCC`: the growth in the assay on T-47D breast was 100%; with BT-549 breast it was 104%; in the assay on MDA-MB-435 melanoma it was 102%; in the assay with SW-620 colon, 102%; with MCF7 breast, 97.5%; in the assay on HCT-116 colon, 108%. Besides, the growth with HCC-2998 colon was 101%; in the assay on KM12 colon, 104%.

As to `CN(C)/N=C/c1ccccc1O`, the growth was 98.6% in the assay with T-47D breast; 97.5% in the assay with BT-549 breast; 107% with MDA-MB-435 melanoma; 100% with SW-620 colon; 106% with MCF7 breast; 94.6% in the assay on HCT-116 colon. The growth in the assay with HCC-2998 colon was 117%; in the assay with KM12 colon it was 107%.

As to `N#CCCc1ccc(O)cc1`, the growth in the assay on T-47D breast is 101%; in the assay with BT-549 breast, 114%; in the assay with MDA-MB-435 melanoma, 99.8%; with SW-620 colon, 102%; with MCF7 breast, 98.4%; with HCT-116 colon, 116%. Moreover, the growth in the assay on HCC-2998 colon was 115%; with KM12 colon, 114%.

In the case of `CCCCC(O)c1ccccc1` (centres undefined), the growth with T-47D breast is 87.2%; with BT-549 breast, 110%; in the assay with MDA-MB-435 melanoma, 108%; with SW-620 colon, 108%; in the assay with MCF7 breast, 103%; in the assay on HCT-116 colon, 108%. Further, the growth is 104% with HCC-2998 colon and 106% with KM12 colon.

Regarding `COC(=O)Nc1nc2ccc(C(=O)c3ccc(F)cc3)cc2[nH]1`, the growth in the assay on T-47D breast is 112%; in the assay with BT-549 breast it was 32%; in the assay on MDA-MB-435 melanoma it was -60.2% (active); with SW-620 colon, 24.8%; in the assay with MCF7 breast, 15.6%; with HCT-116 colon, 14.2%. Further, the figures for the growth with HCC-2998 colon and with KM12 colon were 16.1% and -4.55% (active), respectively.

For `CCOC(=O)/C(C#N)=C/c1cccc(C)c1`, the growth in the assay with T-47D breast is 86.5%; with BT-549 breast, 64.1%; in the assay with MDA-MB-435 melanoma it was 107%; in the assay on SW-620 colon, 103%; in the assay on MCF7 breast it was 91.3%; in the assay on HCT-116 colon, 95.9%. Further, the growth in the assay on HCC-2998 colon is 102%; with KM12 colon, 103%.

For the compound `CSC(=N\N=C\c1ccc(N(C)C)cc1)/N=C/N(C)C`, the growth in the assay on T-47D breast was 94.9%; in the assay with BT-549 breast, 113%; with MDA-MB-435 melanoma it was 102%; in the assay with SW-620 colon it was 83.8%; in the assay on MCF7 breast it was 97%; with HCT-116 colon, 102%. Moreover, the results for the growth in the assay on HCC-2998 colon and in the assay with KM12 colon were 108% and 110%, respectively.

For `S=C(Nc1ccccc1)N1CCCCC1`, the growth with T-47D breast was 89.3%; in the assay on BT-549 breast, 112%; with MDA-MB-435 melanoma, 110%; in the assay with SW-620 colon, 106%; in the assay on MCF7 breast, 93.2%; in the assay on HCT-116 colon, 92.3%. The growth in the assay on HCC-2998 colon was 101%; in the assay with KM12 colon, 105%.

`COc1cccc(COC(=O)Nc2ccccc2)c1OC`: the growth in the assay on T-47D breast is 93.1%; with BT-549 breast, 107%; in the assay with MDA-MB-435 melanoma it was 91.7%; in the assay with SW-620 colon, 114%; in the assay with MCF7 breast, 97.6%; with HCT-116 colon, 104%. Besides, the growth in the assay with HCC-2998 colon was 102%; in the assay on KM12 colon, 106%.

In the case of `N#CCCN(CCCN1CCOCC1)CN1C(=O)c2ccccc2C1=O`, the growth was 96% in the assay on T-47D breast; 128% in the assay with BT-549 breast; 108% in the assay with MDA-MB-435 melanoma; 114% in the assay with SW-620 colon; 95.8% with MCF7 breast; 109% with HCT-116 colon. The growth in the assay on HCC-2998 colon is 101%; in the assay with KM12 colon it was 112%.
